Measurements: PubChem BioAssay AID1362 (SRMLSC, 2008)
Among all 190,000 compounds or so, about 4,000 (2.1%) were called active. Rule as the data show it: active = inhibition above about 58%; inactive = the rest, inconclusive results apart; tested in S. cerevisiae. Only a selection was taken, and actives are over-represented in it overall.

Test: growth inhibition of WT strain, primary screen, mitochondrial fusion inhibitor project, WT and mutant strains, chemical genetic (AID 1362)
Conditions: mitochondrial fusion phenotypic screen, at 10 µM
[1] = WT strain, growth inhibition, stronger effect = higher value

| SMILES | inhibition [1] | inhibition (mutant strain inhibition) |
| --- | --- | --- |
| O=C(NCCCNc1ccc([N+](=O)[O-])cc1Cl)c1ccccc1F | -8.75% (inactive) | -6.43% |
| COC(=O)C1=C(C)N(c2ccc(Br)cc2)C(=O)/C1=C\c1ccco1 | 13.1% (inactive) | 8.54% |
| Cc1ccc(NC(=O)CC2S/C(=N/N=C3\CCCc4ccccc43)NC2=O)cc1 (centres undefined) | 83.8% (active) | 33.5% |
| O=C(Nc1ccccc1)Nc1nc2ccccc2s1 | -5.57% (inactive) | -20.5% |
| CCC(=O)c1ccc(OCC(O)Cn2nc(C)c(C(C)=O)c2C)cc1 (centres undefined) | -6.24% (inactive) | -0.7% |
| Cc1cccc(C)c1OCC(O)CN1CCCCC1 (centres undefined) | -0.96% (inactive) | 0.39% |
| Cc1cnc(C(=O)OCC(=O)NCCCc2ccccc2)cn1 | 14.9% (inactive) | 3.19% |
| CC/C(=N\NC(=S)NC(C)C)c1ccc(OC(F)F)cc1 | 32% (inactive) | 43.5% |
| CC(C)CC(CO)N1CCN(C(=O)c2ccc(Cl)cc2Cl)CCC1=O (centres undefined) | -10.3% (inactive) | 1.82% |
| CSc1cccc(NC(=S)N(Cc2ccccc2)Cc2ccccn2)c1 | 65.9% (active) | 28.6% |
| O=c1c(-c2ccc3c(c2)OCCO3)c(C(F)(F)F)oc2cc(O)cc(O)c12 | 70.7% (active) | 42.8% |
| Cc1cc(C#N)c(SCC(N)=O)nc1-c1ccc(F)cc1 | -8.84% (inactive) | 0.95% |
| CC(C)C(=O)Nc1oc(-c2ccccc2)cc1C#N | 8.16% (inactive) | -3.13% |
| COc1ccc(CNc2c(CO)cnc3c2cnn3C)cc1 | 4.76% (inactive) | 3.68% |
| CC1CC(C)(C)NC(=S)N1CCC(=O)N1CCN(Cc2ccccc2)CC1 (centres undefined) | -6.52% (inactive) | -4.03% |
| Cc1ccc(OCc2n[nH]c(=S)n2-c2ccc(C)cc2)cc1 | 69.9% (active) | 60.1% |
| CC(=O)N(CCCN(C)C)c1nc2ccc(C)cc2s1 | -12.7% (inactive) | -0.04% |
| Cc1[nH]n(-c2cccc(Cl)c2)c(=O)c1-c1ccc(Cl)cc1 | 81.8% (active) | 74.9% |
| CCOCCCn1c(NN)nc2ccccc2c1=O | 4.28% (inactive) | 1.61% |
| CC(Sc1nc2ccccc2c(=O)n1Cc1ccco1)C(=O)c1ccccc1 (centres undefined) | 69.4% (active) | 31.3% |
| COCCC(=O)Nc1ccc2c(c1)CN(C(=O)CCOC)CC2 | -15.9% (inactive) | -11.2% |
| CC(CN1CCOCC1)c1ccccc1 (centres undefined) | -5.68% (inactive) | 13.1% |

| SMILES | inhibition [1] | inhibition (mutant strain inhibition) |
| --- | --- | --- |
| Cc1c(NC(=S)NCc2ccc(F)cc2)cccc1[N+](=O)[O-] | 5.62% (inactive) | 3.03% |
| CC(C)(CNC(=O)c1cc(=O)[nH]c2ccccc12)N1CCOCC1 | -13.2% (inactive) | -2.01% |
| COc1ccc(NC(=S)Nc2ccc(S(N)(=O)=O)cc2)c(C)c1 | 13.8% (inactive) | 6.64% |
| COc1c(F)c(F)c(C(=O)O)c(Nc2ccccc2C)c1F | 74.2% (active) | 15.4% |
| CCCCc1cc2c(s1)CCCC/C2=N/O | 63.2% (active) | 6.26% |
| Cc1cccc(NC(=O)c2sc(-c3ccccc3)nc2-c2ccc([N+](=O)[O-])cc2)c1 | 2.52% (inactive) | -6.51% |
| Cc1cccc2cc3c(N)c(C(=O)N4CCCc5ccccc54)sc3nc12 | 62.1% (active) | 57.1% |
| CCOC(=O)/C(=C\c1ccc([N+](=O)[O-])cc1)C(=O)c1cc(C(C)=O)c(Nc2ccccc2)s1 | 84.2% (active) | 50.2% |
| COc1ccc(N2CCN(CCNC(=O)CCN3C(=O)COc4ccccc43)CC2)cc1 | -0.99% (inactive) | 42.7% |
| S=C(NCc1ccco1)Nc1ccc2c(c1)OCCO2 | -2.47% (inactive) | 9.66% |
| COc1ccc(-c2csc(NC(=O)c3ccc(N4C(=O)CCC4=O)cc3)n2)cc1OC | 7.99% (inactive) | 3.27% |
| COc1ccc(S(=O)(=O)N(C)CC(=O)N2CCCC2)cc1Cl | -0.67% (inactive) | 5.49% |
| COc1ccc(C(=O)NCC(=O)N/N=C/c2ccc([N+](=O)[O-])s2)cc1OC | -4.24% (inactive) | -9.98% |
| CN(C)CC(O)COc1ccc(C(C)(C)c2ccc(OCC(O)CN(C)C)cc2)cc1 (centres undefined) | -19.2% (inactive) | -3.67% |
| O=C(NC1(C(F)(F)F)NC(=O)N(C2CCCCC2)C1=O)c1ccco1 (centres undefined) | -16.6% (inactive) | -15.1% |
| CN(C)CCCN(C(=O)COc1ccccc1)c1nc2c(Cl)cccc2s1 | -5.71% (inactive) | 13.3% |
| O=c1cnnc(Nc2ccccc2F)[nH]1 | -19.8% (inactive) | -21.4% |
| CCCNC(=O)CN(Cc1ccccc1F)S(=O)(=O)c1ccc(C)cc1 | -13.2% (inactive) | -40.4% |
| Cc1nnc(SCC(=O)NCc2ccccc2)s1 | 9.71% (inactive) | 1.45% |
| COc1ccc(NC(=O)c2ccccc2CC[N+](=O)[O-])cc1 | 1.85% (inactive) | 1.42% |
| CCCC1CCC(=NNC(=S)NCCc2ccccc2)CC1 (centres undefined) | 66.8% (active) | 40.1% |
| COc1ccc(Br)cc1/C=N/NC(=O)c1cccc(S(=O)(=O)N2CCOCC2)c1 | 1.71% (inactive) | -16.2% |

| SMILES | inhibition [1] | inhibition (mutant strain inhibition) |
| --- | --- | --- |
| CC(=O)NC(Cc1ccccc1)C(=O)NC1CCN(c2ncccc2[N+](=O)[O-])CC1 (centres undefined) | 6.05% (inactive) | 4.93% |
| O=C(Nc1nnc(C2COc3ccccc3O2)o1)c1ccc(F)cc1 (centres undefined) | 62.7% (active) | 52.9% |
| Cc1cccc(N=C2NN=C(c3c[nH]c4ccccc34)CS2)c1 | 13.8% (inactive) | -10.5% |
| CCCCNC(=O)N1CCN(S(C)(=O)=O)CC1 | 3.54% (inactive) | 2.85% |
| COc1ccc(N2CCN(CCNC(=O)c3nnc(Cc4c(F)cccc4Cl)o3)CC2)cc1 | 82.5% (active) | -0.13% |
| OC(COc1ccccc1)Cn1cc(Br)cn1 (centres undefined) | 5.35% (inactive) | -3.45% |
| Clc1ccc(C2=CSC3=Nc4cccc5cccc(c45)N23)cc1 | 61% (active) | 25.3% |
| CSC1=N/C(=C\c2ccc3c(c2)OCO3)C(=O)S1 | 6.07% (inactive) | -0.28% |
| COc1ccc(-c2nn(-c3ccccc3)cc2/C=N/Nc2ccccn2)cc1OC | 60.2% (active) | 31.9% |
| Cc1cc(C)c(C#N)c(SCC(=O)Nc2ccccc2)n1 | 9.11% (inactive) | -9.66% |
| O=C(NCc1ccccn1)Nc1ccc(F)cc1 | -29.6% (inactive) | -0.93% |
| S=C(NCC1COc2ccccc2O1)Nc1ccc(Br)cc1 (centres undefined) | 5.47% (inactive) | 7.77% |
| O=C(N/N=C/C=C/c1ccco1)c1cccs1 | -12.2% (inactive) | -0.62% |
| O=C(c1ccc(Cl)c([N+](=O)[O-])c1)N1CCN(c2ccccc2)CC1 | 65.8% (inactive) | 70.4% |
| O=C(Nc1ccc(Cl)cn1)Nc1cccs1 | 8.8% (inactive) | 18.2% |
| CCn1c(SCC(=O)Nc2nc3ccc(OC)cc3s2)nnc1-c1ccoc1C | 42% (inactive) | 9.68% |
| COc1ccc(Cc2n[nH]c(=S)n2NC(=O)Nc2ccc(C)cc2)cc1 | -24.4% (inactive) | 1.23% |
| CCc1ccc2c(c1)C(c1ccc([N+](=O)[O-])cc1)=NNC(c1ccccc1)=N2 | -6.57% (inactive) | 12% |
| COC(=O)N/N=C/c1cn(CCCOc2ccc(C)cc2)c2ccccc12 | 2.1% (inactive) | -14.3% |
| O=C(NCC1COc2ccccc2O1)C1(c2ccccc2)CCCC1 (centres undefined) | 13.2% (inactive) | 3.88% |
| O=C(OCC(=O)N1CCOCC1)c1ccc(N2CCOCC2)c([N+](=O)[O-])c1 | -7.83% (inactive) | -1.16% |
| c1cncc(-c2nnc3n2C2(CCCCC2)Cc2ccccc2-3)c1 | 11.9% (inactive) | 5.15% |

| SMILES | inhibition [1] | inhibition (mutant strain inhibition) |
| --- | --- | --- |
| COc1cc(/C=C/C(=O)OCC(=O)Nc2cccc(Oc3ccccc3)c2)ccc1O | 68.3% (active) | 29% |
| C=CCn1c(-c2ccc3[nH]c(C)c(C)c3c2)n[nH]c1=S | 9.01% (inactive) | 0.81% |
| Cc1ccc2nc(-c3ccccc3)cc(C(=O)O)c2c1 | 3.84% (inactive) | 0.25% |
| Cc1ccc2[nH]c(=O)c(CN(CC3COCCO3)C(=O)Nc3ccccc3C)cc2c1 (centres undefined) | -8.31% (inactive) | 8.92% |
| O=[N+]([O-])c1ccc(F)cc1Oc1nc(-c2cccnc2)nc2ccccc12 | 2.1% (inactive) | 3.69% |
| O=C1COc2ccc(C(=O)COC(=O)C3CC(O)CN3S(=O)(=O)c3ccc(Cl)cc3)cc2N1 (centres undefined) | 7.83% (inactive) | 0.3% |
| CC1CN(/C=C/C(=O)C(F)(F)F)CC(C)O1 (centres undefined) | -25.3% (inactive) | 4.39% |
| CC1(C)C2CCC1(C)C(OC(=O)CCn1ccnc1)C2 (centres undefined) | -4.41% (inactive) | -8.76% |
| C=CCC(CC=C)(C(N)=O)c1ccccc1 | -18.5% (inactive) | 6.11% |
| CCOc1cc(/C=N/O)cc(Br)c1OC | -2.36% (inactive) | -20.3% |
| Cc1ccnc(N2CCC(C(=O)NC3CCCCCC3)CC2)n1 | -13.5% (inactive) | -18.9% |
| CCOc1cc(N2CCOCC2)c(OCC)cc1NC(=O)c1cc(C)nc2ccccc12 | -14.2% (inactive) | -29.4% |
| COCCN(C(=O)C(C)C)c1nnc(-c2ccc(C(C)(C)C)cc2)s1 | 59% (active) | 10% |
| COCCCNC(=S)NCCNc1nc2cc(C)c(C)cc2cc1C#N | 7.68% (inactive) | 10.7% |
| O=C(CC1C(=O)NCCN1Cc1ccc(-c2ccccc2)cc1)NCC1CCOCC1 (centres undefined) | -14.8% (inactive) | -10.2% |
| CC(=O)c1ccc(N2CCN(CC(=O)Nc3ccccc3N3CCOCC3)CC2)cc1 | -16% (inactive) | 4.64% |
| Cn1nnnc1NCc1ccc(Cl)c(Cl)c1 | -2% (inactive) | 14.5% |
| CSC1=N/C(=C\C=C\c2cccs2)C(=O)S1 | 70.3% (active) | 37.4% |
| Cc1ccc2c(c1)C1CN(C)CCC1N2C(=S)Nc1ccc(OC(F)F)cc1 (centres undefined) | 17.8% (inactive) | 8.65% |
| Cc1nnsc1C(=O)N/N=C/c1cccc(C(F)(F)F)c1 | 36.2% (inactive) | 7.39% |
| CCOC(=O)C1CCN(c2ncnc3c2c(-c2ccccc2)cn3-c2ccc(C)cc2)CC1 | 14.7% (inactive) | 15.5% |
